Our source for the composite z-score and z-score values is PubChem BioAssay.

Active and inactive are the calls of the source.

Test [1] is described as follows: small molecules captured by biotinylated probe aFSTL3 – biochemical, small-molecule microarray, fluorescence 635/667, stem cell growth factor project, primary screen (AID 1064).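 Also: measures binding of the biotinylated anti-FSTL3 antibody to printed compounds.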 The following applies: higher = more signal.
Test [2] in a line: binders from COS7 lysate, DM2A8 probe, primary screen, torsin A project, cell lysate, small-molecule microarray, fluorescence 635/667 (AID 1065). The following applies: higher = more signal, COS7 lysate expressing mutant human TOR1A.
Test [3] can be described thus: small molecules captured by biotinylated probe aFGF2 – biochemical, small-molecule microarray, fluorescence 635/667, stem cell growth factor project, primary screen (AID 1067).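 Also: measures binding of biotinylated aFGF2 protein to printed compounds on slides; z-score merges feature fluorescence and signal-to-noise across triplicate slides.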 The following applies: higher = more signal.
Test [4] is described as follows: small molecules captured by biotinylated probe aFGF10 – biochemical, small-molecule microarray, fluorescence 635/667, stem cell growth factor project, primary screen (AID 1071).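 Also: score merges 667 nm spot intensity and signal to noise from triplicate slides.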 The following applies: higher = more signal.
Test [5] has as its target Neurogenic locus notch homolog protein 2 (Homo sapiens) (UniProt Q04721). Kind of test: small molecules binding Notch2 protein – biochemical, small-molecule microarray, 635 nm fluorescence, stem cell growth factors, primary screen (AID 1073). The following applies: higher = more signal.
The target in test [6] is Pro-neuregulin-1, membrane-bound isoform (Homo sapiens) (UniProt Q02297). Kind of test: small molecules binding neuregulin-1 protein – biochemical, small-molecule microarray, fluorescence 635/667, psychiatric disease protein project, primary screen (AID 1075).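 Also: score combines 667 nm spot fluorescence with signal to noise.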 To be noted: NRG1 binding, 635 nm fluorescence, higher = more signal.
For test [7], the system named is Neuregulin-1 EGF-like domain. Kind of test: small molecules binding NRG1 EGF domain – biochemical, small-molecule microarray, 635 nm fluorescence, primary screen (AID 1081).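 Also: binding of the protein to compounds printed on small-molecule microarray slides.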 The following applies: higher = more signal.
Test [8] is described as follows: FRG1 expression reporter modulators in myotubes – cell-based, C2C12 myotubes, firefly/Renilla luciferase, luminescence, FRG1 inhibition for FSHD, primary screen (AID 1084). To be noted: FRG1 promoter luciferase, higher = more signal, called active from +8 up or from −8 down.
Test [9] in a line: small molecules captured by biotinylated probe aFST – biochemical, small-molecule microarray, fluorescence 635/667, stem cell growth factor project, primary screen (AID 1086).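 Also: score merges 667 nm fluorescence with signal-to-noise of each printed compound spot.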 To be noted: higher = more signal.
The nature of test [10]: binders of probe aHhip on microarray, primary screen, stem cell growth factor project, biochemical, small-molecule microarray, fluorescence 635/667 (AID 1087).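 Also: score merges spot fluorescence at 667nm with spot signal to noise ratio.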 The following applies: higher = more signal.
The test system of test [11] is PRMT1 (protein arginine N-methyltransferase 1). Put plainly: small molecules binding arginine methyltransferase PRMT1 – biochemical, small-molecule microarray, 635 nm fluorescence, primary screen (AID 1088).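 Also: binding of Prmt1 protein to compounds spotted on small-molecule microarray slides.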 The following applies: higher = more signal.
A short description of test [12]: growth effects on S. cerevisiae YJM789 – YJM789 clinical isolate, OD600, 24 h, basal, primary screen (AID 1089).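 Also: growth of clinical yeast isolate S. cerevisiae YJM 789 seeded 1000 cells per well; test concentration not given here.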 The following applies: higher = more signal, called active from +8 up or from −8 down.
Test [13] in a line: S. pombe growth modifiers, basal conditions – strain 972, OD600, 24 h, no modulator, primary screen (AID 1090).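 Also: basal condition with compound alone and no growth modifier present; test concentration not given here.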 To be noted: S. pombe 972 growth, higher = more signal, called active from +8 up or from −8 down.
Test [14] can be described thus: budding yeast growth modifiers under rapamycin – strain BY4716, OD600, 96 h, primary screen (AID 1091). Also: test concentration not given here. To be noted: S. cerevisiae BY4716 + rapamycin, higher = more signal, called active from +8 up or from −8 down.
In test [15] the target is Torsin-1A-interacting protein 2 (Homo sapiens) (UniProt Q8NFQ8). Kind of test: small molecules binding lysate-expressed LULL1 – cell lysate, human LULL1 lysate, 635/667 nm fluorescence, primary screen (AID 1092).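 Also: probe is lysate of COS7 cells overexpressing human LULL1; score merges per-feature 667 nm fluorescence with signal-to-noise.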 To be noted: small-molecule microarray, hLULL1 lysate binding, 635 nm fluorescence; higher = more signal.
Test [16] can be described thus: optical density change of DRC41 E. coli – strain DRC41, OD650, 24 h, E. coli filamentation project, primary screen (AID 1093).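 Also: MC1000 strain lacking acrAB efflux and sulA so SOS filamentation is blocked; test concentration not given here.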 The following applies: E. coli DRC41 growth, higher = more signal, called active from +8 up or from −8 down.
A short description of test [17]: probe aLefty2 binding to arrayed compounds – biochemical, biotinylated probe, 635/667 nm fluorescence, primary screen (AID 1094).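 Also: score merges spot fluorescence near 667 nm with spot signal-to-noise ratio.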 To be noted: small-molecule microarray, higher = more signal.
Test [18] relates to Noggin (protein binding on small-molecule microarray). Put plainly: small molecules binding Noggin protein – biochemical, 635/667 nm fluorescence, primary screen (AID 1095).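 Also: score merges 667 nm feature fluorescence with signal to noise over triplicate slides.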 The following applies: 635 nm fluorescence, higher = more signal.
The target in test [19] is Neurogenic locus notch homolog protein 3 (Homo sapiens) (UniProt Q9UM47). Kind of test: small molecules binding NOTCH3 protein – biochemical, 635/667 nm fluorescence, primary screen (AID 1096). The following applies: small-molecule microarray, 635 nm fluorescence, higher = more signal.
Test [20] is described as follows: probe aEGFR binding to arrayed compounds – biochemical, biotinylated probe, 635/667 nm fluorescence, primary screen (AID 1097).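 Also: probe is a biotinylated anti-EGFR antibody binding compounds printed on slides; score combines fluorescence near 667 nm and signal to noise of each spot.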 To be noted: small-molecule microarray, higher = more signal.

Sequence of Neurogenic locus notch homolog protein 2 (Homo sapiens) (Q04721 whole entry, looked up, canonical isoform): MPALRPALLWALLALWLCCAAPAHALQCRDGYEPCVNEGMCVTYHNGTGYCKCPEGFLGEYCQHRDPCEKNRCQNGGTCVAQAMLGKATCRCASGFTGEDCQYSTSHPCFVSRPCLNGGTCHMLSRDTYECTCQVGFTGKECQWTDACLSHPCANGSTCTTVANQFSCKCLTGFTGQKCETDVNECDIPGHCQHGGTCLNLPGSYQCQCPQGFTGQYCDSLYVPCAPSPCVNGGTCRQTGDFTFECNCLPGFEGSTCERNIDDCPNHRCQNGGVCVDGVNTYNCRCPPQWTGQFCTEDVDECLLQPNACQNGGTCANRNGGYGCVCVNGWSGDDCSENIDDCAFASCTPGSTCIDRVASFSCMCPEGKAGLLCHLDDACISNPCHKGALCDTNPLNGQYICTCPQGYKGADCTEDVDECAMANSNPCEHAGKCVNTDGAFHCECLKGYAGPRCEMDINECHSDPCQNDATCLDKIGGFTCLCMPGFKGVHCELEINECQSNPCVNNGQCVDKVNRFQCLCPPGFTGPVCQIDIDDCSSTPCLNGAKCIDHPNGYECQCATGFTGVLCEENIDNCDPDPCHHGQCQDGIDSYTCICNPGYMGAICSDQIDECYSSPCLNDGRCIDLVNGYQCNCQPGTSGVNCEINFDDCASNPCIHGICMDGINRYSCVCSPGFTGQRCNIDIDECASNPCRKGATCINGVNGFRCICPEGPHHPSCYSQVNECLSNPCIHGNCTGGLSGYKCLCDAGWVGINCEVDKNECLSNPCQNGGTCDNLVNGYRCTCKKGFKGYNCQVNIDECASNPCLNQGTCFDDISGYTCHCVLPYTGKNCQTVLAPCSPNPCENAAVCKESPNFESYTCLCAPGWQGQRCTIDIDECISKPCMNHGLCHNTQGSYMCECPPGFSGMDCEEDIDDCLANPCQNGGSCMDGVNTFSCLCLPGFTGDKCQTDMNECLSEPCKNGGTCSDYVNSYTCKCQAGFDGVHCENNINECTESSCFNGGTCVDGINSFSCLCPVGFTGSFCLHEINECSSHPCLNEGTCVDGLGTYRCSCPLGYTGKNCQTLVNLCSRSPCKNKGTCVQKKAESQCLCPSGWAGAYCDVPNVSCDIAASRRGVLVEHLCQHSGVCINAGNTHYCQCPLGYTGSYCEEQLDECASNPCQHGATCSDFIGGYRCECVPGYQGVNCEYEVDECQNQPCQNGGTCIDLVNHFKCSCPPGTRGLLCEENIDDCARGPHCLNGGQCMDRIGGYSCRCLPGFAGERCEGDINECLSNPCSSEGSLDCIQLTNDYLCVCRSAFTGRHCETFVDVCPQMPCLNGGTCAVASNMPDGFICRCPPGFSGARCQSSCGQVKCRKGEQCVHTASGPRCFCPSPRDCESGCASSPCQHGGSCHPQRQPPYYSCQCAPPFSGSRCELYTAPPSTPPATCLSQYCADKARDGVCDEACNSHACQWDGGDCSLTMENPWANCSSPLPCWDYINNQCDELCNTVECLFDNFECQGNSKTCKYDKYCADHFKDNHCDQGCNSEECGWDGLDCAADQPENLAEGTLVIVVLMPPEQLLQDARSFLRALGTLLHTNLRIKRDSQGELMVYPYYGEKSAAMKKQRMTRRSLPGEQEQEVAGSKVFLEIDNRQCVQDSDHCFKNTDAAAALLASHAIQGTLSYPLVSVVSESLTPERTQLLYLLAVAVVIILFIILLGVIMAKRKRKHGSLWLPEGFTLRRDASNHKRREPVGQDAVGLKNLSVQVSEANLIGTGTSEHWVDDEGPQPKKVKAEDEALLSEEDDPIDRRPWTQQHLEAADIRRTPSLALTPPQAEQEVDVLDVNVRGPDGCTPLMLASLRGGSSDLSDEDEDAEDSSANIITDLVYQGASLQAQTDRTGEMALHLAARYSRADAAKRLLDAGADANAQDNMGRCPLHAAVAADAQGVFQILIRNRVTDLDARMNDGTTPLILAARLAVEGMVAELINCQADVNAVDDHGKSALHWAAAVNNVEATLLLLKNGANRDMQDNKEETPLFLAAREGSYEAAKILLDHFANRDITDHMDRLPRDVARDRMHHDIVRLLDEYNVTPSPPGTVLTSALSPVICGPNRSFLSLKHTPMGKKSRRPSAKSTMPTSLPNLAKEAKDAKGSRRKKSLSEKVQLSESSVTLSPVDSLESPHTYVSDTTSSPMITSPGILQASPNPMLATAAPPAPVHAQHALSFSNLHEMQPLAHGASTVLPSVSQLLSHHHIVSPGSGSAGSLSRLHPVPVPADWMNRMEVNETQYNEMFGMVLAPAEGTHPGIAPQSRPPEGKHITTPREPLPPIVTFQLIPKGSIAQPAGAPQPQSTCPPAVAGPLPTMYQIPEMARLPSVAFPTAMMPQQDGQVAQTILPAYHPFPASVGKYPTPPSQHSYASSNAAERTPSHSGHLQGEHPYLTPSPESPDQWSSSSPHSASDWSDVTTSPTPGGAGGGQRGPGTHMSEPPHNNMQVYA
Sequence of Neurogenic locus notch homolog protein 3 (Homo sapiens) (Q9UM47 whole entry, looked up): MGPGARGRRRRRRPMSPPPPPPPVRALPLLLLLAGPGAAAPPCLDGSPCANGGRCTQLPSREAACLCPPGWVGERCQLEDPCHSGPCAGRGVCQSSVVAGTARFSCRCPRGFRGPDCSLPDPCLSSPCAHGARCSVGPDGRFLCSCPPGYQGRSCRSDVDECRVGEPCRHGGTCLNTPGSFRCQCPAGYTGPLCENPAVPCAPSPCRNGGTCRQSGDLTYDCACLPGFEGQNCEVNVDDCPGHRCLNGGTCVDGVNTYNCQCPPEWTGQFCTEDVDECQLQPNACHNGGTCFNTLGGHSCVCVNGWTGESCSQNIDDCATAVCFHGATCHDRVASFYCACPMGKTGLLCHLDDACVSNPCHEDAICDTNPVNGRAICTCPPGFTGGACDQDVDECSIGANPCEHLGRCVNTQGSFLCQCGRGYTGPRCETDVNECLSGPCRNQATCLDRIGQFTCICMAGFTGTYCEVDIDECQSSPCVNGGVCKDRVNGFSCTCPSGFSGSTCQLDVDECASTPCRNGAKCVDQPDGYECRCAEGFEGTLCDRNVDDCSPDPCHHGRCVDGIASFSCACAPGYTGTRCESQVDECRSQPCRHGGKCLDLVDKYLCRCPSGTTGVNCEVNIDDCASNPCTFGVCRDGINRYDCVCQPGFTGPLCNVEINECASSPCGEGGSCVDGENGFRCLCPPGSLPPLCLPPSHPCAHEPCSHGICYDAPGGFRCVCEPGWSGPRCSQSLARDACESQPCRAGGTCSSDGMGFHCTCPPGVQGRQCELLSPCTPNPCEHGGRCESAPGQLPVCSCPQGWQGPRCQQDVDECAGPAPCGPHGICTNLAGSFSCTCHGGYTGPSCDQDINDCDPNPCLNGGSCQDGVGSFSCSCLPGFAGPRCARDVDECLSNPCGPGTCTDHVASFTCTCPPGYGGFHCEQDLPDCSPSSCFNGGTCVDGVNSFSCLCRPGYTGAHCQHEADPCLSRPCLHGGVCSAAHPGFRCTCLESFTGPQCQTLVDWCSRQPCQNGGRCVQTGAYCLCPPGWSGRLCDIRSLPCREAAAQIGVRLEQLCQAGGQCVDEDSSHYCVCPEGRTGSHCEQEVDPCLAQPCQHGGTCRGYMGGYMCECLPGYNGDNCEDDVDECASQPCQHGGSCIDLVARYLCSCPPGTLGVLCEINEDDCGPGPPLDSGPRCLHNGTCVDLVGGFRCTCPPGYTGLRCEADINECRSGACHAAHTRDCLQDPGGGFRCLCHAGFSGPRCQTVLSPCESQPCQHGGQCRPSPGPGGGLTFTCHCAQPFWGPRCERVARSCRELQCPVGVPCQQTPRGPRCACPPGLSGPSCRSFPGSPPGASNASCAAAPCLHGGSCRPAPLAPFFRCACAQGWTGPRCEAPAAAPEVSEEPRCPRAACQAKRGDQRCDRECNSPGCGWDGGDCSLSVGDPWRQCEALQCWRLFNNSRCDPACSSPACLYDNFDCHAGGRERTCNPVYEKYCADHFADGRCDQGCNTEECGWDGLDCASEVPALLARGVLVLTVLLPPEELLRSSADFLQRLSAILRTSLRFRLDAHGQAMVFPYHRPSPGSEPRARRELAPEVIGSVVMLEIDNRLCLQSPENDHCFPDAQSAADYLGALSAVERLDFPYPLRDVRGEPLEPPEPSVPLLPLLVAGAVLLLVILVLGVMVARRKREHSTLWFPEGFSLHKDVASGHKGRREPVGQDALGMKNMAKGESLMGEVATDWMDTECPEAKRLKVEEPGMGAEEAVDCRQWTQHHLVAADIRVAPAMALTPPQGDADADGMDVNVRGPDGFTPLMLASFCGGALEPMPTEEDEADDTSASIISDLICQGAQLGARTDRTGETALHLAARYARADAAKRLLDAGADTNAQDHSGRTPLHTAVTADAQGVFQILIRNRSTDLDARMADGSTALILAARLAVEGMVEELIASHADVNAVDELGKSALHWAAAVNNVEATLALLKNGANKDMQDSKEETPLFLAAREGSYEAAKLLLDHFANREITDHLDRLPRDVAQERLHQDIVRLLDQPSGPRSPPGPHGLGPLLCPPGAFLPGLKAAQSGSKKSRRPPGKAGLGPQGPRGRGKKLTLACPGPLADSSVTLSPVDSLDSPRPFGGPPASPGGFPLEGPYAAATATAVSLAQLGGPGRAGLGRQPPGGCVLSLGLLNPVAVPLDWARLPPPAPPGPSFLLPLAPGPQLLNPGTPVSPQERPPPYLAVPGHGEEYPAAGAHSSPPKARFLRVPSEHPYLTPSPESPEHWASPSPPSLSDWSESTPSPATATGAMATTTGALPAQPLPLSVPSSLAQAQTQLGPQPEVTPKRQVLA

For the compound `C=C[C@H](C)[C@@H](O)c1ccc(O)c2ccccc12`, the composite z-score is -0.161 in test [1]; -0.0359 in test [2]; 0.126 in [3]; -0.749 in test [4]; -1 in [5]; -0.329 in test [6]. For the same compound, the composite z-score was -0.158 in [7]; -1.03 in test [9]; 0.0274 in test [10]; -0.169 in [11]; 0.853 in [15]; -0.254 in [17]. Also, the values for the composite z-score in [18], in [19] and in [20] were -0.0597, -0.0004 and -0.322, respectively. Moreover, the z-score was -0.202 (inactive) in [8]; -0.968 (inactive) in [12]; -13.3 (active) in test [13]; 4.25 (inactive) in test [14]; 0.149 (inactive) in test [16].

For `C=CC[C@@]1(C(=O)O)N=C(c2ccc(OCCCO)cc2)O[C@@H]1c1ccccc1N=[N+]=[N-]`, the composite z-score in test [1] is 1.44; in test [2] it was -0.0147; in test [3], -0.0112; in test [4], 0.484; in test [5], 0.0707; in test [6] it was 0.915. Also, the composite z-score was found to be 1.07 in test [7]; 0.965 in [9]; 0.421 in test [10]; 1.23 in [11]; 3.24 in test [15]; 0.23 in test [17]. The results for the composite z-score in [18], in test [19] and in test [20] were -0.203, -0.231 and -0.0225, respectively. Also, the z-score in [8] is 4.25 (inactive); in test [12], 0.0908 (inactive); in [13], -0.594 (inactive); in [14] it was -1.46 (inactive); in test [16], 0.0672 (inactive).

With `O=C1O[C@H](c2ccccc2)[C@H](c2ccccc2)N2[C@H]1[C@@H](C(=O)O)[C@]1(C(=O)Nc3ccc(C#CC4=CCCCC4)cc31)[C@H]2c1ccc(OCCO)cc1`, the composite z-score in test [1] is -0.0152; in test [2], 0.651; in test [3], -0.0438; in [4], 1.09; in test [5], 1.44; in [6], 1.77. The composite z-score in test [7] is 1.34; in test [9] it was 1.03; in test [10], -0.0672; in test [11], 1.54; in test [15] it was 3.06; in test [17], -0.0104. The composite z-score is 1.34 in test [18], 1.1 in [19] and -0.0657 in test [20]. Besides, the z-score is 0.448 (inactive) in [8]; 2.1 (inactive) in test [12]; 1.14 (inactive) in [13]; -0.1 (inactive) in test [14]; -0.413 (inactive) in test [16].

Take `CC(C)c1ccc(NN2C(C(O)c3ccc(N(C)C)cc3)C=CC3C(=O)N(c4ccccc4)C(=O)C32)cc1` (stereo not given): the composite z-score in test [1] is -0.145; in test [2], 1.43; in [3] it was 0.0485; in [4] it was 0.405; in test [5] it was 1.5; in test [6] it was 1.88. Also, the composite z-score in test [7] is 1.12; in test [9] it was 1.46; in test [10], -0.166; in test [11] it was 1.56; in test [15], 3.34; in [17] it was 0.188. In addition, the composite z-score in [18] is 0.109; in test [19] it was 1.03; in test [20], -0.027. The z-score in test [8] was 2.3 (inactive); in [12], 0.372 (inactive); in [13] it was 1.26 (inactive); in [14], 0.197 (inactive); in test [16], -0.158 (inactive).

As to `CC(C)(C)OC(=O)CC[C@@]1(C(=O)NCCN2CCOCC2)N=C(c2ccc(OCCCO)cc2)O[C@@H]1c1ccccc1`, the composite z-score in [1] amounted to 1.11; in test [2], 1.4; in [3], 0.0189; in test [4], 0.262; in test [5] it was 1.28; in test [6] it was 1.75. Moreover, the composite z-score in test [7] was 1.2; in test [9], 0.972; in test [10], 0.167; in test [11] it was 1.57; in test [15], 3.1; in test [17] it was 0.37. The composite z-score in test [18] is 0.755; in [19], 0.807; in test [20], 0.285. The z-score in test [8] is 0.951 (inactive); in test [12], -0.444 (inactive); in test [13], 0.0418 (inactive); in [14] it was -0.552 (inactive); in [16] it was 1.03 (inactive).

Take `CC(C)NC(=O)[C@@H]1c2ccccc2C(=O)N(Cc2ccccc2Cl)[C@H]1c1ccc(CO)cc1`: the composite z-score in test [1] was 0.717; in [2] it was 0.337; in [3] it was -0.145; in test [4] it was -0.277; in [5], -0.387; in [6], 1.49. In addition, the composite z-score in test [7] is 1.39; in test [9] it was -0.216; in test [10], -0.137; in test [11], 1.4; in [15], 1.8; in [17], -0.053. Besides, the composite z-score in [18] is -0.384; in [19] it was 0.143; in [20], -0.287. The z-score in test [8] is -1.84 (inactive); in test [12], 0.759 (inactive); in test [13], 0.247 (inactive); in test [14], 0.173 (inactive); in test [16], 1.19 (inactive).

Regarding `CC(c1ccccc1)C(O)C1C=CC2C(=O)NC(=O)C2N1Nc1ccccn1` (stereo not given), the composite z-score in test [1] was 0.166; in [2], -0.0988; in test [3], -0.044; in [4], 0.306; in test [5], 1.5; in [6], 0.142. The composite z-score is 1.33 in [7]; 0.421 in test [9]; -0.271 in [10]; 1.43 in test [11]; 1.52 in test [15]; 0.136 in test [17]. For the same compound, the composite z-score in [18] is 0.361; in [19] it was 1.12; in [20], -0.0159. For the same compound, the z-score in test [8] was 1.14 (inactive); in test [12], 0.978 (inactive); in [13], 0.704 (inactive); in test [14] it was 1.17 (inactive); in test [16], -0.88 (inactive).

As for `CC(C)N1C(=O)[C@@]2(c3ccc([N+](=O)[O-])cc3)CC(=O)N(CC34CC5CC(CC(C5)C3)C4)[C@@H]2c2ccc(CO)cc21`, the composite z-score in [1] was -0.448; in test [2], -1.26; in [3] it was -0.188; in test [4] it was -0.373; in [5], -1.16; in test [6], -0.34. The composite z-score was -0.867 in test [7]; -0.39 in test [9]; -0.164 in [10]; 0.788 in test [11]; -0.0313 in [15]; -0.253 in [17]. Further, the values for the composite z-score in test [18], in test [19] and in test [20] were -0.337, 0.272 and -0.162, respectively. Also, the z-score in [8] is 0.63 (inactive); in test [12] it was 0.759 (inactive); in test [13], 0.652 (inactive); in test [14] it was -0.975 (inactive); in test [16], -0.0342 (inactive).

Regarding `Cc1ccc(S[C@]2(C(=O)NC3CC3)CC(=O)N(C3CCCCC3)[C@@H]2c2ccc(CO)cc2I)cc1`, the composite z-score in test [1] is -0.208; in test [2] it was 0.298; in test [3] it was -0.0328; in [4], 0.48; in test [5], 1.03; in [6], 1.29. Besides, the composite z-score was 1.31 in test [7]; 0.431 in test [9]; 0.118 in test [10]; 1.53 in test [11]; 2.6 in test [15]; -0.138 in [17]. The composite z-score was 0.659 in [18], 1.06 in [19] and -0.0703 in test [20]. Further, the z-score was -4.48 (inactive) in test [8]; 0.0615 (inactive) in test [12]; 0.532 (inactive) in test [13]; 1.38 (inactive) in test [14]; 1.26 (inactive) in test [16].
